Measured values published in PubChem BioAssay (NCATS).
Records with an inconclusive call do not appear. The source made the active and inactive calls. Unless noted, calls come from the whole dose curve; as a rule, active = well fitted curve in the direction sought with a large enough effect; inconclusive = small, poorly fitted or top-dose-only effect, or another doubt; inactive = no such curve, though single readings can be large; an effect the other way counts as inactive or inconclusive.

Legend:
[1] = Cell Viability - BJ (AID 421; calls by dose curve;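 note: potency is the fitted concentration of half-maximal effect; cells exposed to compound for 40 hours at 37 °C before readout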); conditions: BJ fibroblast viability, qHTS
How it was run: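 Normal human BJ foreskin fibroblasts, 1500/well in complete medium, treated 40 hr at 37 °C. Cellular ATP by CellTiter-Glo luminescence; normalized to DMSO and 100 uM tamoxifen, AC50 from Hill fit.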

[2] = Cell Viability - Jurkat (AID 426;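 active = dose-dependent loss of cell ATP signal giving a full or clear fitted curve, ranked by lower potency value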; note: potency is the fitted concentration of half-maximal effect); conditions: qHTS
How it was run: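 Seed 5000 Jurkat E6-1 cells/well; add compound; incubate 40 hr at 37 °C; add CellTiter-Glo; wait 20 min at room temperature; read luminescence. Fit concentration-response with Hill equation for AC50.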

[3] = Cell Viability - HepG2 (AID 433; calls by dose curve;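 note: potency is the fitted concentration of half-maximal effect; potency for ATP loss meaning cytotoxicity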); conditions: qHTS
How it was run: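 In this qHTS format, a 40 h, 37 °C compound incubation of HepG2 cells in complete medium precedes a 20 min CellTiter-Glo step at room temperature. Tamoxifen and doxorubicin serve as positive controls; Hill-equation fits yield AC50.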

[4] = Cell Viability - MRC5 (AID 434; calls by dose curve;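 note: potency is the fitted concentration of half-maximal effect; potency reflects cytotoxicity seen as loss of intracellular ATP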); conditions: MRC5 lung fibroblast viability, qHTS
How it was run: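 qHTS cytotoxicity in human lung fibroblast MRC5 cells; 40 hr treatment, 37 °C; cellular ATP by luciferase luminescence; DMSO = 0%, 100 uM tamoxifen = 100% inhibition; Hill-fit AC50.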

[5] = Cell Viability - SK-N-SH (AID 435; calls by dose curve;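 note: potency is the fitted concentration of half-maximal effect; compound exposure lasted 40 h at 37 °C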); conditions: SK-N-SH neuroblastoma cell viability qHTS
How it was run: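 Human neuroblastoma line, 40 h exposure at 37 °C, ATP quantified via luciferase luminescence; DMSO and 100 uM tamoxifen define 0 and 100% inhibition for AC50 fitting.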

[6] = Cell Viability - N2a (AID 540); conditions: N2a mouse neuroblastoma cell viability; at 92.2 µM (top of the series);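 note: plate controls were DMSO alone for no effect and tamoxifen control for full effect; nearly all actives have a fitted effect of over 45% in size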
How it was run: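 First, 1500 N2a cells per well incubate 5 hr at 37 °C; next, compounds are added and incubated 40 hr at 37 °C; finally CellTiter-Glo is added and luminescence read after 20 min, with AC50 derived by Hill modeling.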

[7] = Cell Viability - NIH 3T3 (AID 541); conditions: NIH 3T3 cell viability, qHTS; at 92.2 µM (top of the series);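 note: plate controls were DMSO alone for no effect and tamoxifen positive control for full effect; nearly all actives have a fitted effect of over 25% in size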
How it was run: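 AC50 values reflect concentration-dependent loss of intracellular ATP in NIH 3T3 cells after 40 hr treatment in complete culture medium, quantified by luciferase-based luminescence.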

[8] = Cell Viability - HUV-EC-C (AID 542); conditions: HUV-EC-C endothelial cell viability, qHTS; note: potency is the fitted concentration of half-maximal effect; nearly all actives have a fitted effect of over 35% in size
How it was run: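 Decrease in cellular ATP, quantified by luciferase luminescence, reflects toxicity in normal human vascular endothelial HUV-EC-C cells given compound for 40 hr in complete culture medium. Values are AC50s from concentration-response curves.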

[9] = Cell Viability - H-4-II-E (AID 543); conditions: H-4-II-E rat hepatoma viability; note: potency is the fitted concentration of half-maximal effect; nearly all actives have a fitted effect of over 35% in size
How it was run: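 Here, cytotoxicity is measured in the rat hepatoma line H-4-II-E as loss of intracellular ATP after 40 hr compound treatment, detected by luciferase luminescence.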

[10] = Cell Viability - SH-SY5Y (AID 544); conditions: SH-SY5Y neuroblastoma cell viability; note: potency is the fitted concentration of half-maximal effect; nearly all actives have a fitted effect of over 55% in size
How it was run: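 Cytotoxicity is scored as a concentration-dependent fall in intracellular ATP in human SH-SY5Y cells treated 40 hr in complete culture medium. Potency is expressed as AC50 from a Hill equation fit.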

[11] = Cell Viability - Renal Proximal Tubule (AID 545); conditions: renal proximal tubule cells viability, primary cells of rat origin; at 91.7 µM (top of the series);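 note: 0% = DMSO only and -100% = 100 µM tamoxifen; nearly all actives have a fitted effect of over 40% in size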
How it was run: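 In this qHTS format, normal rat kidney-derived proximal tubule cells in complete culture medium receive compound titrations, then sit 40 hours at 37 °C before luciferase-based ATP quantitation; potency is reported as AC50 from concentration-response curves.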

[12] = Cell Viability - Mesenchymal (AID 546); conditions: mesenchymal cells viability, qHTS;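 note: potency is the fitted concentration of half-maximal effect; cells exposed to compound for 40 hours before reading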
How it was run: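 AC50 values reflect the drop in intracellular ATP in a human kidney mesenchymal line derived from normal glomeruli. Treatment lasts 40 hr at 37 °C in complete medium, and the signal comes from CellTiter-Glo luminescence.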

[13] = Cellular Toxicity (caspase-3) HepG2 (AID 654);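 note: cells exposed to compound for 16 hours before reading; 0% = DMSO alone and 100% = caspase signal from 100 µM tamoxifen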
How it was run: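 qHTS, HepG2, 1500 cells/well, complete medium; cpd 16 h 37 °C; Caspase-Glo 3/7, 20 min RT; lum. Norm: DMSO vs 100 uM tamoxifen; AC50 Hill fit.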

[14] = Cellular Toxicity (caspase-3) Jurkat (AID 655);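 note: cells exposed to compound for 16 h at 37 °C before reading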
How it was run: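 qHTS in human Jurkat T-cell leukemia line: 16 hr compound treatment at 37 °C, caspase-3/7 activity measured by Caspase-Glo luminescence. AC50 derived from Hill equation.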

[15] = Cellular Toxicity (caspase-3) HUV-EC-C (AID 656);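 note: 0% = DMSO basal and 100% = 100 µM tamoxifen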
How it was run: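 Concentration-dependent caspase 3/7 induction was assessed in HUV-EC-C cells exposed for 16 hours. Data scaled between DMSO and tamoxifen (100 uM) controls.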

[16] = Cellular Toxicity (caspase-3) SHSY5Y (AID 657)
How it was run: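 Readout: caspase-cleaved peptide-aminoluciferin substrate driving luciferase light in SH-SY5Y neuroblastoma cells after 16 h treatment. Response normalized to DMSO and 10 uM staurosporine controls.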

[17] = Cellular Toxicity (caspase-3) BJ (AID 658);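 note: 0% = DMSO basal and 100% = 10 µM staurosporine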
How it was run: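 Readout: Caspase-Glo 3/7 luminescence increase in BJ cells after 16 hr treatment at 37 °C. Staurosporine and tamoxifen served as positive controls; AC50 values came from Hill modelling of data normalized to DMSO and 10 uM staurosporine.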

[18] = Cellular Toxicity (caspase-3) MRC-5 (AID 659);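 note: 0% = DMSO basal and 100% = 10 µM staurosporine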
How it was run: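 Concentration-dependent caspase 3/7 activation is measured in human normal lung fibroblasts (MRC-5) following 16-hour treatment. AC50 values come from standard Hill-equation modeling of luminescence normalized to DMSO and 10 uM staurosporine.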

[19] = Cellular Toxicity (caspase-3) Mesangial (AID 660);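 note: combined caspase 3 and 7 activity read by Caspase-Glo luminescence; cells exposed to compound for 16 h before the caspase read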
How it was run: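 Concentration-response qHTS: compound-induced rise in caspase 3/7 luminescence in human mesangial cells after 16 h, normalized to DMSO and 100 uM tamoxifen controls.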

[20] = Cellular Toxicity (caspase-3) SK-N-SH (AID 661);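 note: 0% = DMSO basal and 100% = 10 µM staurosporine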
How it was run: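 Caspase 3/7 activation is measured as a luminescence increase from aminoluciferin released by substrate cleavage in SK-N-SH cells after 16 hr compound treatment; values are AC50 from concentration-response curves.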

[21] = Cellular Toxicity (caspase-3) H-4-II-E (AID 663);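 note: cells exposed to compound for 16 hr before readout; 0% = DMSO basal and 100% = 100 µM tamoxifen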
How it was run: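 Apoptosis induction is scored as increased luminescence from caspase 3/7 substrate cleavage in rat hepatoma H-4-II-E cells exposed to compound for 16 hr. Activity is scaled between DMSO and 100 uM tamoxifen.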

[22] = Cellular Toxicity (caspase-3) Hek293 (AID 664);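 note: cells exposed to compound for 16 h at 37 °C before readout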
How it was run: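 Activation of caspase-3/7 is measured as increased luminescence from cleaved peptide-aminoluciferin substrate in HEK293 cells treated 16 hours at 37 °C. AC50 values come from Hill-equation fits of concentration-response data.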

[23] = Cellular Toxicity (caspase-3) N2a (AID 665);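 note: compound exposure lasted 16 h at 37 °C before readout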
How it was run: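 Plated mouse neuroblastoma N2a cells received titrated compounds for 16 h in complete medium. Caspase activity was then detected with a peptide-aminoluciferin luminescent reagent.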

[24] = Cellular Toxicity (caspase-3) NIH 3T3 (AID 666);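 note: caspase signal read after 16 h compound exposure; 0% = DMSO basal and 100% = 100 µM tamoxifen stimulation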
How it was run: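 Concentration-response qHTS in NIH 3T3 mouse fibroblasts scores caspase-3/7 activation as rising luminescence after 16 hr compound exposure. Signals are scaled between DMSO-only and 100 uM tamoxifen.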

[25] = Cell Viability - LYMP2-001 (AID 921); conditions: LYMP2-001 lymphoblastoid cell viability; note: potency is the fitted concentration of half-maximal effect; nearly all actives have a fitted effect of over 70% in size
How it was run: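 A lymphoblastoid cell line of human origin was treated with library compounds across a concentration series for 24 hours, and viable cell number was estimated from ATP-driven luciferase light output. Hill modeling gave AC50.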

[26] = MultiTox-Fluor Cytotoxicity Assay - LYMP1-001 - Dead Cells (AID 946);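 note: 0% = DMSO and 100% = tetraoctylammonium bromide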
How it was run: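 LYMP1-001 lymphoblastoid cells (2500/well) treated 16 h at 37 C. Dead-cell protease cleavage of bis-AAF-R110 read at Ex/Em 485/520. Normalized to DMSO and 15 uM tetraoctylammonium bromide; AC50 from Hill fits.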

[27] = Cell Viability - LYMP1-002 - Assay at 16 hr (AID 948); conditions: LYMP1-002 lymphoblastoid cell viability; note: potency is the fitted concentration of half-maximal effect
How it was run: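 In this qHTS, lymphoblastoid LYMP1-002 cells (human) receive compounds for 16 hr at 37 C. Viability is taken from CellTiter-Glo ATP luminescence, and AC50 derives from standard Hill fits.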

[28] = MultiTox-Fluor Cytotoxicity Assay - LYMP1-002 - Dead Cells (AID 960);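 note: 0% = DMSO and 100% = tetraoctylammonium bromide; nearly all actives have a fitted effect of over 60% in size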
How it was run: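 Acute cytotoxicity in a human lymphoblastoid line is scored as rising dead-cell protease signal after 16 hr exposure at 37 C, measured fluorometrically (485/520).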

[29] = MultiTox-Fluor Cytotoxicity Assay - LYMP1-003 - Dead Cells (AID 961);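 note: 0% = DMSO and 100% = tetraoctylammonium bromide; nearly all actives have a fitted effect of over 70% in size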
How it was run: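 LYMP1-003 human lymphoblastoid cells (2500/well) exposed to compound 16 h at 37 C in complete medium; dead-cell protease read with bis-AAF-R110 fluorescence (Ex/Em 485/520) after 60 min at room temperature. Normalized to DMSO and 15 uM tetraoctylammonium bromide; AC50 from Hill fit.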

[30] = MultiTox-Fluor Cytotoxicity Assay - LYMP1-003 - Live Cells (AID 962); conditions: LYMP1-003 lymphoblastoid cells, MultiTox-Fluor live-cell protease fluorescence; note: potency is the fitted concentration of half-maximal effect
How it was run: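 Cells plated at 2500 per well and incubated 5 hr; compounds added and incubated 16 hr at 37 C; MultiTox-Fluor reagent added for 60 min at room temperature; fluorescence of liberated AFC measured at 405/510 nm.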

[31] = Cell Viability - LYMP1-003 - Assay at 24 hr (AID 963); conditions: LYMP1-003 lymphoblastoid cell viability; note: potency is the fitted concentration of half-maximal effect
How it was run: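 Acute toxicity in LYMP1-003 lymphoblastoid cells: 24 hr compound treatment at 37 C, ATP measured with CellTiter-Glo after 30 min at room temperature. AC50 derived by fitting the Hill equation to qHTS titrations.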

[32] = Cell Viability - LYMP1-003 - Assay at 40 hr (AID 964); conditions: LYMP1-003 lymphoblastoid viability; note: potency is the fitted concentration of half-maximal effect; nearly all actives have a fitted effect of over 60% in size
How it was run: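 This qHTS cytotoxicity screen treats human lymphoblastoid cells (LYMP1-003) with compounds for 40 hr and quantifies cellular ATP via luciferase luminescence.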

[33] = Cell Viability - LYMP2-003 (AID 965); conditions: LYMP2-003 lymphoblastoid cell viability;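 note: potency is the fitted concentration of half-maximal effect; cells exposed to compounds for 24 h before reading; nearly all actives have a fitted effect of over 50% in size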
How it was run: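 qHTS, human lymphoblastoid line, 2500 cells/well, complete medium. 24 h drug, 37 C. ATP-based luminescent readout; Hill-fit AC50.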

[34] = Cell Viability - LYMP2-004 (AID 966); conditions: LYMP2-004 lymphoblastoid cell viability, qHTS; note: potency is the fitted concentration of half-maximal effect; nearly all actives have a fitted effect of over 65% in size
How it was run: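 Acute toxicity is scored as a concentration-dependent drop in intracellular ATP, quantified by luciferase luminescence, in human lymphoblastoid cells exposed to compound for 24 hr. AC50 derives from Hill-equation modelling.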

[35] = Cell Viability - LYMP2-005 (AID 967); conditions: LYMP2-005 lymphoblastoid cell viability; note: potency is the fitted concentration of half-maximal effect
How it was run: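 Luciferase-based ATP quantitation served as the viability measure in human lymphoblastoid LYMP2-005 cells exposed to test compounds for 24 h at 37 C in complete culture medium. Potency (AC50) was obtained by fitting concentration-response curves with the Hill equation.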

[36] = Cell Viability - LYMP2-009 (AID 968); conditions: LYMP2-009 lymphoblastoid cell viability; note: potency is the fitted concentration of half-maximal effect; nearly all actives have a fitted effect of over 55% in size
[37] = Cell Viability - LYMP2-011 (AID 969); conditions: LYMP2-011 lymphoblastoid cells viability; note: potency is the fitted concentration of half-maximal effect; nearly all actives have a fitted effect of over 60% in size
How it was run: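 Acute toxicity is scored as a concentration-dependent drop in intracellular ATP of a human lymphoblastoid line after 24 hr treatment. Values are AC50s modeled with the Hill equation.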

[38] = Cell Viability - LYMP2-013 (AID 970); conditions: LYMP2-013 lymphoblastoid cells viability; note: potency is the fitted concentration of half-maximal effect; nearly all actives have a fitted effect of over 55% in size
How it was run: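 Acute toxicity was measured in human lymphoblastoid cells (2500/well) exposed to compound titrations for 24 hr, with ATP luminescence (CellTiter-Glo) as read-out and AC50 fitted by Hill equation.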

[39] = Cell Viability - LYMP2-015 (AID 971); conditions: LYMP2-015 lymphoblastoid cell viability; note: potency is the fitted concentration of half-maximal effect; nearly all actives have a fitted effect of over 55% in size
How it was run: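 Acute toxicity was scored as a concentration-dependent drop in intracellular ATP in lymphoblastoid cells after 24 hr compound exposure in complete medium. Detection used CellTiter-Glo luciferase luminescence.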

O=C1c2c(O)ccc([N+](=O)[O-])c2C(=O)c2c([N+](=O)[O-])ccc(O)c21
active: Potency [1] 28.5 µM | Potency [2] 25.8 µM | Potency [3] 27.4 µM | Potency [4] 30.1 µM | Potency [5] 28.8 µM | activity change, negative = cytotoxicity [6] -111% | activity change, negative = cytotoxicity [7] -139% | Potency [8] 31.6 µM | Potency [9] 31.6 µM | Potency [10] 25.1 µM | activity change, negative = cytotoxicity [11] -107% | Potency [12] 31.6 µM | Potency [25] 50.1 µM | Potency [27] 39.8 µM | Potency [30] 50.1 µM | Potency [31] 39.8 µM | Potency [32] 39.8 µM | Potency [33] 31.6 µM | Potency [34] 31.6 µM | Potency [35] 39.8 µM | Potency [36] 31.6 µM | Potency [37] 39.8 µM | Potency [38] 50.1 µM | Potency [39] 31.6 µM
inactive: outcome [13] | outcome [14] | outcome [15] | outcome [16] | outcome [17] | outcome [18] | outcome [19] | outcome [20] | outcome [21] | outcome [22] | outcome [23] | outcome [24] | outcome [26] | outcome [28] | outcome [29]
